# Measured values taken from PubChem BioAssay.
# The source made the active and inactive calls. Unless noted, how the calls were made is not given here.
# What was measured:
# [1] = compounds binding Alexa647 anti-His antibody – biochemical, small-molecule microarray, 635 nm fluorescence, artefact control for SMM control protein annotation, primary screen (AID 1128); conditions: higher = more signal;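 further: score merges feature fluorescence with signal-to-noise for each printed compound spot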
# [2] = test system: Human papillomavirus type 1a E7 protein (residues 1-88); assay: HPV1a E7 small-molecule binders, primary screen, biochemical, small-molecule microarray, residues 1-88, 635 nm (AID 1129); conditions: small-molecule microarray binding, fluorescence 635 nm; higher = more signal
# [3] = target: Focal adhesion kinase 1 (Homo sapiens) (UniProt Q05397); assay: PTK2 protein binding on printed compound slides – biochemical, small-molecule microarray, 635/667 nm fluorescence, BSA, DTT, primary screen (AID 1130); conditions: 635 nm fluorescence, higher = more signal;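 further: composite of spot emission at 667 nm and signal to noise over triplicate slides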
# [4] = test system: Fibrinogen (Alexa647-labelled); assay: Alexa647-fibrinogen binding to printed small molecules – biochemical, small-molecule microarray, 635/667 nm fluorescence, artefact control for SMM control-protein annotation, profiling panel (AID 1131); conditions: fibrinogen-A647 binding fluorescence, higher = more signal;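 further: z-score merges 667 nm fluorescence with per-spot signal-to-noise over triplicate slides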
# [5] = target: Follistatin (Homo sapiens) (UniProt P19883); assay: FST protein binding to printed compounds – biochemical, small-molecule microarray, 635/667 nm fluorescence, primary screen (AID 1132); conditions: 635 nm fluorescence, higher = more signal
# [6] = target: Fibroblast growth factor 2 (Homo sapiens) (UniProt P09038); assay: basic fibroblast growth factor binding to printed compounds – biochemical, small-molecule microarray, 635/667 nm fluorescence, primary screen (AID 1133); conditions: FGF2, fluorescence 635/667, higher = more signal
# [7] = JC-1 mitochondrial potential readout, lung cancer cells – cell-based, A549, JC-1 fluorescence, basal, 24 h, 100 nL, profiling panel (AID 1138); conditions: higher = more signal;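 further: A549 lung adenocarcinoma cells under basal conditions with no added stimulus; test concentration not given here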
# Lefty1 = Lefty1 protein binding to printed compounds – biochemical, small-molecule microarray, 635/667 nm fluorescence, primary screen (AID 1139); conditions: fluorescence 635/667, higher = more signal
# [8] = test system: wheat germ agglutinin (Triticum aestivum), Alexa647-labelled; assay: Alexa647-WGA lectin binding to printed small molecules – biochemical, small-molecule microarray, 635/667 nm fluorescence, artefact control for SMM control-protein annotation, profiling panel (AID 1140); conditions: WGA-A647 binding, 635 nm fluorescence, higher = more signal;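 further: score merges 667 nm feature emission with signal to noise over triplicate slides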
# [9] = target: Luciferin 4-monooxygenase (Photinus pyralis) (UniProt P08659); assay: inhibition of purified Photinus pyralis luciferase – biochemical, luminescence, purified enzyme, 2006 set, primary screen (AID 1141); conditions: purified firefly luciferase, SteadyGlo luminescence, 30 min; higher = more signal, called active from +8 up or from −8 down;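 further: cell-free assay with purified firefly luciferase at 100 ng per well in PBS; test concentration not given here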
# [10] = test system: Wnt5a (protein binding on small-molecule microarray); assay: small molecules binding Wnt5a protein – biophysical, small-molecule microarray, 635/667 nm fluorescence, primary screen (AID 1142); conditions: 635 nm fluorescence, higher = more signal;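 further: fluorescence read at 667 nm with signal to noise per printed feature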
# [11] = ATP-based viability of Huh7 replicon cells – cell-based, CellTiter-Glo luminescence, basal, 48 h, cytotoxicity control for HCV replication inhibitor project, primary screen (AID 1143); conditions: higher = more signal, called active from +8 up or from −8 down;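 further: Huh7 hepatoma cells carrying a hepatitis C replication reporter with no stimulus; test concentration not given here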
# [12] = Pseudomonas biofilm growth suppression – PAO1 strain, BacTiter-Glo luminescence, LB-PBS, primary screen (AID 1144); conditions: P. aeruginosa PAO1 biofilm, 12 h, higher = more signal
# [13] = basal CRE-LacZ reporter activity in PC12 – cell-based, unstimulated, primary screen (AID 1145); conditions: no forskolin, luminescence, 4.5 h, higher = more signal, called active from +8 up or from −8 down
# [14] = forskolin-driven CRE-LacZ activity in PC12 – cell-based, CRE-LacZ reporter, forskolin-stimulated, primary screen (AID 1146); conditions: luminescence, 4.5 h, higher = more signal, called active from +8 up or from −8 down;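 further: PC12 cells with 6xCRE LacZ reporter stimulated by forskolin 10 µM; beta-galactosidase reporter signal reflecting CREB driven transcription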
# [15] = target: Streptavidin (Streptomyces avidinii) (UniProt P22629); assay: compounds binding control protein streptavidin – biophysical, small-molecule microarray, 635/667 nm fluorescence, artefact control for SMM compound annotation, primary screen (AID 1147); conditions: higher = more signal;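 further: signal reflects streptavidin binding to arrayed compounds as a control protein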
# [16] = probe aInhba binding on compound microarray – biochemical, small-molecule microarray, 635/667 nm fluorescence, primary screen (AID 1148); conditions: higher = more signal;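 further: score merges 667nm spot fluorescence with signal-to-noise for antibody binding to printed compounds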
# Torsin-1A (Homo sapiens) [17] = target: Torsin-1A (Homo sapiens) (UniProt O14656); assay: TOR1A wild-type binding on microarray – cell lysate, small-molecule microarray, lysate, 635/667 nm, primary screen (AID 1149); conditions: COS7 hTOR1A-WT lysate, 635 nm fluorescence, higher = more signal
# Torsin-1A (Homo sapiens) [18] = target: Torsin-1A (Homo sapiens) (UniProt O14656); assay: torsin A mutant lysate binding on microarrays – cell lysate, small-molecule microarray, COS7 lysate, 635/667 nm fluorescence, primary screen (AID 1150); conditions: COS7 hTOR1A mutant lysate, 635 nm fluorescence, higher = more signal;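 further: score pools 667 nm emission and signal to noise measuring lysate protein binding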
# [19] = test system: Sonic hedgehog protein (Shh); assay: Sonic hedgehog microarray binding compounds – biochemical, small-molecule microarray, 635/667 nm fluorescence, primary screen (AID 1151); conditions: 635 nm fluorescence, higher = more signal;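 further: Shh protein binding to compounds spotted on small-molecule microarray slides; score combines spot fluorescence intensity with signal-to-noise across triplicate slides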
# Sequence of Luciferin 4-monooxygenase (Photinus pyralis) (P08659 whole entry, looked up): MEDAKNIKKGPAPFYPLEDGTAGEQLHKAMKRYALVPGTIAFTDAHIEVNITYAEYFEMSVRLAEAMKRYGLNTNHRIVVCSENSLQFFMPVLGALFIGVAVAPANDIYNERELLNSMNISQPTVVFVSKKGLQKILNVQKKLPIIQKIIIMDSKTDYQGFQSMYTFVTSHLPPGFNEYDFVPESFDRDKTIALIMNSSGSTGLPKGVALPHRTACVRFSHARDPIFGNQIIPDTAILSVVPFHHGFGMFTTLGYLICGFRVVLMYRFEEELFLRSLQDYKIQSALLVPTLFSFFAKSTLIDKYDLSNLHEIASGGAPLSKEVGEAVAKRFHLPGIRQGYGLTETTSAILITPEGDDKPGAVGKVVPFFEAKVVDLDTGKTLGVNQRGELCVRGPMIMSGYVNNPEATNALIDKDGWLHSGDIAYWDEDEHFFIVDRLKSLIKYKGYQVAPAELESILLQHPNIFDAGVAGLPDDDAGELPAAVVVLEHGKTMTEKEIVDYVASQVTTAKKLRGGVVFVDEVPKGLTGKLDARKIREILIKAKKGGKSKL
# Sequence of Fibroblast growth factor 2 (Homo sapiens) (P09038 whole entry, looked up): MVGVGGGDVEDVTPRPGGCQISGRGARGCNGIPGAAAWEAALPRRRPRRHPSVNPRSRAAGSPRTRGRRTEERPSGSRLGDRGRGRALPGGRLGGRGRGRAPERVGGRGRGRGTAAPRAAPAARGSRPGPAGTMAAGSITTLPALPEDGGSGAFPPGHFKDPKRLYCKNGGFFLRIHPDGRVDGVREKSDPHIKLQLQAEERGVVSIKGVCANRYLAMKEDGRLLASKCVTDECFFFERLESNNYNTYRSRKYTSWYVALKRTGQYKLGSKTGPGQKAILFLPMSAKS
# Sequence of Focal adhesion kinase 1 (Homo sapiens) (Q05397 whole entry, looked up): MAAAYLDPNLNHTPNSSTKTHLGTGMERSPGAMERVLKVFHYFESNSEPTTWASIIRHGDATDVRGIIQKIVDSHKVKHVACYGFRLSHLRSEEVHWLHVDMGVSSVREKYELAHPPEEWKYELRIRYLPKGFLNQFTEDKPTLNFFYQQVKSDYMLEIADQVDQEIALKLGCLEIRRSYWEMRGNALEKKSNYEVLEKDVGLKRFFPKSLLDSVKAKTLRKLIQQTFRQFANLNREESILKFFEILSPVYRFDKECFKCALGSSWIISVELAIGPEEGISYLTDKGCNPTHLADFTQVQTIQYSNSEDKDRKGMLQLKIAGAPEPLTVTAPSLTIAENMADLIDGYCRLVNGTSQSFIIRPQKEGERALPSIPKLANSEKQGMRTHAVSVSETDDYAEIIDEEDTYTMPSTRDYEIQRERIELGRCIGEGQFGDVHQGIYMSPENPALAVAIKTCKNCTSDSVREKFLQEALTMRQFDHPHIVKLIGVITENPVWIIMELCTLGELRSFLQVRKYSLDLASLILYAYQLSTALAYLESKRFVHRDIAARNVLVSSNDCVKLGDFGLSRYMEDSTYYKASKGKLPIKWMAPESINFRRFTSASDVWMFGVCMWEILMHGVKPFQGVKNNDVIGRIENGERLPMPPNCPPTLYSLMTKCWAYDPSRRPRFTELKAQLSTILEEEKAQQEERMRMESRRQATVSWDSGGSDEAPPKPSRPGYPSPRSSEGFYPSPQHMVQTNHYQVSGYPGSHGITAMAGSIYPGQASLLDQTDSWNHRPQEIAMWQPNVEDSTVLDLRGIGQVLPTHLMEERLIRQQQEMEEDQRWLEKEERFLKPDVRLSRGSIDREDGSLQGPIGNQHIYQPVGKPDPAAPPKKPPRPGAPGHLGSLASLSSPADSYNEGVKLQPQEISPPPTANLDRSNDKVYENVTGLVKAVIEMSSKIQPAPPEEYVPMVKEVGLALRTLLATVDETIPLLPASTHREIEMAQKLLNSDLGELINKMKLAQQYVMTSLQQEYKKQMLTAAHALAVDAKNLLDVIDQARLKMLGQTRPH
# Sequence of Torsin-1A (Homo sapiens) (O14656 whole entry, looked up): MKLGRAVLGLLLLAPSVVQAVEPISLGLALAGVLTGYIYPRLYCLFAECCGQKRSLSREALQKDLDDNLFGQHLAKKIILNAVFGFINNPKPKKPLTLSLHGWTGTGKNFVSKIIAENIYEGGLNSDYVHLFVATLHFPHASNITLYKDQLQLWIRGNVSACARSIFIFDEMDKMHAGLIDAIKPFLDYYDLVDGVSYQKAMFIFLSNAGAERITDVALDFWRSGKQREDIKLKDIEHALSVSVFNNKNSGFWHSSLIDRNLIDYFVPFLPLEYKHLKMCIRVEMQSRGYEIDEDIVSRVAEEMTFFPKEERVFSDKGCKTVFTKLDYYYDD
# Sequence of Follistatin (Homo sapiens) (P19883 whole entry, looked up): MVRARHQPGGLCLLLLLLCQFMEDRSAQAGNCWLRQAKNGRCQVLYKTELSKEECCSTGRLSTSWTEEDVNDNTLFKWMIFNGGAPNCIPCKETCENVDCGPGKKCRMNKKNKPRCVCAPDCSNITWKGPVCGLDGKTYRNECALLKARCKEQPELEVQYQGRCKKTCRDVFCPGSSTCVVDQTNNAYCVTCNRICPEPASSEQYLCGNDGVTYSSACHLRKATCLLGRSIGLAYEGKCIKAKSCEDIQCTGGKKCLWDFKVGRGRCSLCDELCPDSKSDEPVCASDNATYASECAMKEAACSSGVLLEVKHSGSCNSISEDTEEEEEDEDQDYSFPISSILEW
# Sequence of Streptavidin (Streptomyces avidinii) (P22629 whole entry, looked up): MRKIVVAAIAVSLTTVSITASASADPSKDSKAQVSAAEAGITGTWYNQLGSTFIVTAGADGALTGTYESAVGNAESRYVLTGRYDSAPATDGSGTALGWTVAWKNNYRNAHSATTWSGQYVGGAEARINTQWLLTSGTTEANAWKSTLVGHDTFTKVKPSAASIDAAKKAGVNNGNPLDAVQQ
SMILES,composite z-score [1],composite z-score [2],composite z-score [3],composite z-score [4],composite z-score [5],composite z-score [6],z-score [7],composite z-score (Lefty1),composite z-score [8],z-score [9],composite z-score [10],z-score [11],z-score [12],z-score [13],z-score [14],composite z-score [15],composite z-score [16],composite z-score (Torsin-1A (Homo sapiens) [17]),composite z-score (Torsin-1A (Homo sapiens) [18]),composite z-score [19]
CCOC(=O)C1=CC[C@@H](c2ccc(N(CC)CC)cc2)N(S(=O)(=O)c2ccc(C)cc2)[C@H]1c1ccc([N+](=O)[O-])cc1,0.479,0.836,0.718,0.403,-0.35,-1.18,1.53,-0.863,0.516,0.719 (inactive),-0.383,-3.45 (inactive),0.858 (inactive),-0.583 (inactive),0.619 (inactive),1.08,-0.0332,-1,-0.101,-0.438
CCCC=C(CCC)[C@@H](NS(=O)(=O)CC)c1ccccc1,0.365,1.18,0.655,0.976,0.322,0.152,-1.72,-0.346,0.265,2.1 (inactive),0.356,-2.11 (inactive),0.932 (inactive),0.59 (inactive),1.16 (inactive),1.08,0.279,0.252,0.0756,-0.324
COCCOC(=O)N1C(=O)[C@@]2(c3cc(C#CCNC(N)=O)ccc31)[C@H](c1ccc(OCCO)cc1)N1[C@H](c3ccccc3)[C@H](c3ccccc3)OC(=O)[C@H]1[C@@H]2C(=O)N1CCN(c2ncccn2)CC1,0.122,1.09,1.58,0.72,1.41,1.24,-1.57,0.411,0.447,-1.23 (inactive),0.333,0.0075 (inactive),0.443 (inactive),0.212 (inactive),0.675 (inactive),0.651,-0.024,0.833,0.581,0.983
O=C1O[C@H](c2ccccc2)[C@H](c2ccccc2)N2[C@H]1[C@@H](C(=O)N1CCCCCCC1)[C@]1(C(=O)Nc3ccccc31)[C@H]2c1ccc(O)cc1,3.64,1.34,3.9,0.514,1.55,1.54,0.0754,1.85,1.77,-0.809 (inactive),2.61,-1.21 (inactive),0.387 (inactive),-0.0566 (inactive),-0.599 (inactive),4.14,2.28,3.49,3.61,1.55
O=C(N1CCOCC1)[C@@]1(CCS(=O)(=O)c2ccccc2)COC(c2ccc(OCCCO)cc2)=N1,0.436,1.18,0.307,-0.71,-0.176,0.974,-0.336,-1.32,-0.204,0.735 (inactive),-0.102,-0.963 (inactive),0.585 (inactive),0.148 (inactive),1.58 (inactive),-0.411,-0.374,0.385,0.65,-0.784
COc1ccc([Si](C)(C)[C@H]2[C@H](CCn3cc(CCO)nn3)O[C@@]3(C(=O)N(Cc4cccc(N5C(=O)c6cccc7cccc5c67)c4)c4ccccc43)[C@@H]2C)cc1,0.246,1.05,0.124,0.497,0.958,0.691,-0.338,1.21,0.878,-1.54 (inactive),0.16,-7.3 (inactive),-1.11 (inactive),11 (active),-1.3 (inactive),0.99,-0.018,1.33,1.22,1.37
